The results in this text go back to ChEMBL document CHEMBL3988442, “University of Dundee, Small-Polar-MMV Screening Library” (2021).

Each structure is given as a SMILES string. The whole screen tested about 48,000 compounds, of which about 13,000 (27%) showed an effect of 50% or more. The list shows a part of the results.

The experiment concerns Wolbachia pipientis. Description: Anti-Wolbachia Cell-Based Screen. The class given is functional. Also on record: scale not given: in the data most compounds retested in dose-response had high values. The note with it: 5 µM.
With `CC(C)(C)N1CCCN(C(=O)c2csc(S(N)(=O)=O)c2)CC1`, the “Percent Effect” value amounted to 4.518%.

Turning to `Cc1cc(N2CCN(Cc3ccccc3)CC(O)C2)nc(N)n1` (stereo not drawn), the “Percent Effect” value was 4.027%. Under `O=C(c1ccnnc1)N1CC2(CCN(c3ncccn3)C2)C1` stands -3.842%; under `Cn1c(=O)[nH]c(=O)n2c(CC(=O)Nc3ccc(Cl)c(Cl)c3)cnc12`, 103.6%. Under `Cc1ccc(S(=O)(=O)N2CCc3nc(C4CCNCC4)ncc3C2)cc1.Cl` stands -12.78%. Under `Cc1nc(-c2ccccc2)c(C(=O)N2CCC3(CC(=O)NC3=O)C2)s1` (stereo not drawn) stands -0.3979%; under `COc1cc(CN(C)C(C)c2ccccn2)cc2c1OCO2` (stereo not drawn), -21.63%; under `Cc1ncsc1C(=O)NC1CCN(CCC(N)=O)CC1`, -6.823%. Regarding `Cc1cc(F)c(S(=O)(=O)NCc2ccnc(N(C)C)n2)cc1F`, the “Percent Effect” value is -5.146%. Next, `CN(Cc1ccc(CCC(C)(C)O)cc1)Cc1cccc(O)c1`: -7.089%; `O=C(C1CCCC1)N1CC2(CCN(C3COC3)CC2)Cc2ccccc21`: 95.07%.

Consider `CC(Cn1cncc1-c1cnn(C2CCCCC2)c1)N1CCCCC1.Cl` (stereo not drawn), for which the “Percent Effect” value is given as 109.8%. Under `Cc1nn(C)c(C)c1OCC(=O)NCC(O)Cc1ccccc1` (stereo not drawn) stands -7.018%; under `C=C(C)CN1CCOC(Cn2cncn2)C1` (stereo not drawn), -5.235%.

For `CSc1cccc(CC(=O)N[C@@H]2CCNC[C@H]2O)c1`, the “Percent Effect” value was -1.267%. As for `O=C(Nc1ccccc1-c1cccs1)N1CCOCC1`, the “Percent Effect” value is -11.7%. On to `O=C(c1cc[nH]n1)N(Cc1ccc(F)cc1)CC1CC1`, for which the “Percent Effect” value was determined as -5.824%. Under `Cc1cc(NC(=O)NCc2ccc(C)s2)no1` stands 3.366%; under `O=c1n(Cc2ccc(C(F)(F)F)cc2)nc2ncccn12`, 133.4%; under `CC1(C(=O)N2CCOCC2)CN(CC2CCOCC2)CCO1` (stereo not drawn), 129.5%. Under `CC(NC(=O)N1CCC(CO)CC1)c1csc2ccccc12` (stereo not drawn) stands -26.26%. Under `Fc1ccc(CN2CCCC(c3cc4ncccc4[nH]3)C2)cc1` (stereo not drawn) stands 39.65%; under `CNC(=O)c1cc(NC(=O)NC(C)CCc2cccn2C)ccc1F` (stereo not drawn), 0.1416%. In the case of `O=C1N(c2ccc(F)cc2)Cc2n[nH]c(=O)n21`, the “Percent Effect” value stood at 2.178%. Next, `COc1ccc(C(NC(=O)NCc2nnc3n2CCC3)C2CC2)cc1` (stereo not drawn): 10.5%. Next, `COC(=O)CN(Cc1ccccc1C)C(=O)COCC1CC1`: 5.451%; `COc1ccc(C(=O)N2CC(=O)N(CC3CC3)CC(O)C2)cc1` (stereo not drawn): 115.7%. Next, `COc1nn(C)cc1C(=O)N1CCC(c2nnc(C(C)C)o2)CC1`: 80.59%; `CC(C)(C)n1cc(CNc2ccc(CNS(C)(=O)=O)cc2)cn1`: 115%. For `Cc1occc1C(=O)N1CCCC2(CCN(c3ccccc3)C2=O)C1` (stereo not drawn), the “Percent Effect” value came to 4.886%. Next, `O=C(C1CN(CC2CCOCC2)CC12CCOCC2)N1CCOCC1.O=C(O)C(F)(F)F` (stereo not drawn): 5.554%; `Cc1nsc(NC(=O)N2CCN(Cc3ccccc3F)C(=O)C2)n1`: -10.42%; `C[C@@H](O)CNc1c(NCc2ccco2)c(=O)c1=O`: 100.7%. Under `CN(C)CCOCc1cncc2c1CCN(Cc1ccccn1)C2.O=C(O)C(F)(F)F.O=C(O)C(F)(F)F.O=C(O)C(F)(F)F` stands 94.64%.

Regarding `CC1(C)OCC2(CO1)CN(S(=O)(=O)c1ccc(Br)s1)C2`, the “Percent Effect” value was -6.121%. Under `COc1cccc(NC(=O)c2nc3ccccc3n(C)c2=O)c1` stands 124.2%. Turning to `CC(NC(=O)N1CCC(n2cncn2)CC1)c1ccc(F)cc1F` (stereo not drawn), the “Percent Effect” value is reported as -3.93%. Under `Nc1cc(-c2ccc(C(=O)O)cc2O)c2cc[nH]c2n1` stands 1.335%; under `O=C(NC1CCCN(c2ccc(OC(F)F)cc2)C1)c1ccon1` (stereo not drawn), 12.05%. Under `CCOC(=O)N1CCN(c2nc(N3CCCC3)c3ccccc3n2)CC1` stands -6.467%; under `Cc1cc(C)c(CNC(=O)NCc2nnc3n2CCCCC3)c(=O)[nH]1`, -9.467%; under `Cn1ncc(Cl)c1C(=O)NCCN1CCC(O)(c2ccc(F)cc2)CC1`, 129.2%.

For `N#Cc1ccnc(N2CCN(C(=O)c3ccc4c(c3)CCO4)CC2)c1`, the “Percent Effect” value is 2.896%. Consider `CN(C)Cc1nc(-n2cnc(C(=O)NCC3CC3)c2)n2ccccc12`, for which the “Percent Effect” value was determined as 123.3%. With `CC(=O)NCc1nnn2c1CN(c1ncc(C)cn1)CCC2`, the “Percent Effect” value was 101.7%.

For the molecule `COc1cccc2c1OCC(CNC(=O)CSc1ccccn1)C2` (stereo not drawn), the “Percent Effect” value is listed as -6.827%. Regarding `CC(C)Cc1noc(CN2CCCN(C(=O)c3ccccc3Cl)CC2)n1`, the “Percent Effect” value came out at -15.62%.

For `CS(=O)(=O)c1ncc(CN2CCN3CCCC3C2)n1CC1CCCCC1` (stereo not drawn), the “Percent Effect” value was found to be 0.5285%.

Take `COCC(NC(=O)c1cc[nH]n1)c1cccc(C(F)(F)F)c1` (stereo not drawn): the “Percent Effect” value is listed as -1.057%. Under `COc1ccc(S(=O)(=O)NCCn2cnc(C)cc2=O)cc1C` stands 93.11%; under `CC(CC(=O)NS(=O)(=O)c1ccc2c(c1)OCCO2)c1ccc(F)cc1` (stereo not drawn), -2.674%; under `COCCn1ccc(NCc2cc3cc(F)ccc3o2)n1`, 97.47%.

Take `NS(=O)(=O)c1ccc(NC(=O)CSc2ccc3c(c2)CCC3)cc1`: the “Percent Effect” value was 16.99%. As to `CSc1ccc(C2CC(=O)Nc3c2c(=O)[nH]c2ncnn32)cc1` (stereo not drawn), the “Percent Effect” value is on record as -5.097%. Next, `Cc1c(NCc2cccnc2)cccc1C(=O)N1CCC(N(C)C)C1` (stereo not drawn): 115.4%; `CS(=O)(=O)NC1CCCN(Cc2ccc(OCc3ccccn3)cc2)C1` (stereo not drawn): 2.735%.

Take `CC(=O)N1N=C(c2ccncc2)OC1C(=O)N(C)CCc1ccccc1` (stereo not drawn): the “Percent Effect” value turned out to be 108.6%. Next, `CCn1nc(C(C)C)cc1C(=O)NCCCOC`: -18.28%; `COc1ccccc1-n1nc(CC(C)C)nc1Cc1nnc(N)s1`: 123.6%; `COCCCC(=O)N(CCC(=O)O)Cc1ccc(F)c(F)c1`: 97.51%. Under `Cc1cc(C)n(CC2CCCCN2CCCS(=O)(=O)N(C)C)n1` (stereo not drawn) stands 4.04%; under `Cc1cnc(-n2cnnc2)c(-c2cccc3c2CCNC3)c1`, -5.841%. Next, `Cc1ccnc(NCCNC(=O)c2ccccc2NCC(=O)O)c1`: -16.08%. With `O=C1CCC(c2nc(C3CCN(C(=O)C4CC4)CC3)no2)N1` (stereo not drawn), the “Percent Effect” value turned out to be 107.7%. Under `Cc1cc(C)n(-c2nc(C(=O)NCCN3CCC(C)CC3)cs2)n1` stands 74.92%; under `CN(Cc1ccccc1)CC(C)(C)NC(=O)c1ccon1`, 7.047%. Turning to `N#Cc1cccc(S(=O)(=O)N2CCCCC2CCN2CCCC2)c1` (stereo not drawn), the “Percent Effect” value is on record as 93.73%.

For `COc1ccc(C(=O)N2CCOC(Cc3cccc(C(F)(F)F)c3)C2)o1` (stereo not drawn), the “Percent Effect” value is reported as -4.741%.
